Gal4-VP16 FLuc: VP16 counterscreen qHTS for inhibitors of ROR gamma transcriptional activity | actives 3.5% (n = 310,000) | Potency, µM (highest dose often 53.6 µM), usual class: inhibitors | AID 2546, 2010 | Drosophila S2 Gal4-VP16 UAS-luciferase, luminescence, 20 h;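 also: Gal4-VP16 expression switched on by copper sulfate through the metallothionein promoter; nearly all actives have a fitted effect of over 50% in size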
RORgamma inh: qHTS for inhibitors of ROR gamma transcriptional activity. Nuclear receptor ROR-gamma (Mus musculus), P51450. Drosophila S2 Gal4-RORgamma UAS-luciferase reporter, 20 h. Potency, µM (top dose mostly 53.6 µM), most hits filed as inhibitors. actives 5.4% (n = 310,000). AID 2551, 2010; also: nearly all actives have a fitted effect of over 60% in size
Target sequence (P51450 whole entry, looked up, the tested form may be a part): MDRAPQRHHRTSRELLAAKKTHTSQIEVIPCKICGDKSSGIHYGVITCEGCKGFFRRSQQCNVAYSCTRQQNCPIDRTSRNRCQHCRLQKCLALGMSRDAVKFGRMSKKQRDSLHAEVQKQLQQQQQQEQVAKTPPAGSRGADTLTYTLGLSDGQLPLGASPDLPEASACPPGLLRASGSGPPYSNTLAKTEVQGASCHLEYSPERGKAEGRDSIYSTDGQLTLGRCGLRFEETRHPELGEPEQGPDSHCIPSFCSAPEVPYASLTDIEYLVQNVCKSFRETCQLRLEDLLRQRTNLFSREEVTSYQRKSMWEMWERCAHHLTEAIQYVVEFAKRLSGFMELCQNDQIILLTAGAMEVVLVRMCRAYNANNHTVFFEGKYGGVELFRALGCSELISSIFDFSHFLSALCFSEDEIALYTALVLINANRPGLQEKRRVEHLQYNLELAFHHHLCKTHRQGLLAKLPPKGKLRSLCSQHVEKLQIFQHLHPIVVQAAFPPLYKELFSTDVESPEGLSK
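Luminescence from a UAS-regulated Photinus luciferase reporter in stably transfected Drosophila Schneider cells is measured; decreased signal marks ROR gamma inhibition. Fusion expression is induced by 700 uM copper sulfate for 20 hr.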
HepG2 tox-1: qHTS for Inhibitors of TGF-b: Cytotox Counterscreen; HepG2 CAGA-GFP viability, ATP luminescence, 18 h; Potency, µM (highest dose often 46.1 µM), hits mostly cytotoxic; actives 0.76% (n = 410,000)
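HepG2 CAGA-GFP cells (1000/well, DMEM with 1% FBS) received compound, then TGF-beta at 500 pg/mL final, and were incubated 18 hours at 37 degrees C. Viability was read by CellTiter-Glo luminescence. Media-only wells were set as complete cell-killing and DMSO as no toxicity.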
ATXN2 expr inh: Primary qHTS for Inhibitors of ATXN expression | HEK-293 ATXN2-luciferase reporter, luminescence, 24 h | Potency, µM (doses to about 57 µM), usual class: inhibitors | actives 0.72% (n = 360,000); also: nearly all actives have a fitted effect of over 55% in size
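qHTS (up to 57 uM final) was run with 24 h compound exposure of reporter cells at 37 °C. Each well was multiplexed: SteadyGlo luminescence measured ATXN2-luciferase expression after a fluorogenic Gly-Phe-AFC viability readout (25 uM final).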
TGFb inhibitor: qHTS for Inhibitors of TGF-b | HepG2 CAGA-GFP TGF-b/SMAD3 reporter, GFP fluorescence, 18 h; TGF-beta stimulated, 500 pg/mL final | Potency, µM (series often up to 46.1 µM), actives largely listed as inhibitors | AID 588855, 2011 | actives 1.2% (n = 410,000); also: nearly all actives have a fitted effect of over 65% in size
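TGF-beta reporter screen: HEPG2 CAGA-GFP, 1% FBS, 500 pg/mL TGF-beta final, 18 h; per-cell GFP summed per well; curves fitted and categorized by class.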
S2 tox: Viability Counterscreen for Primary qHTS for Inhibitors of ATXN expression | actives 0.49% (n = 400,000) | Potency, µM (top dose mostly 56.7 µM), most hits filed as cytotoxic | S2 cells (HEK-293 line with an ATXN2-luciferase reporter) viability, CellTiter-Fluor protease fluorescence, 24 h | AID 651635, 2014; also: nearly all actives have a fitted effect of over 40% in size
TGFb confirm: qHTS for Inhibitors of TGF-b: Confirmation of Cherry Picks. shares compounds with TGFb inhibitor. HepG2 CAGA-GFP TGF-b reporter, GFP fluorescence, 18 h; cells stimulated with TGF-beta, 500 pg/mL. Potency, µM (titrated, usually from 46.1 µM), actives largely listed as inhibitors. actives 63% (n = 1,600). AID 720534, 2013; also: nearly all actives have a fitted effect of over 65% in size
HepG2 tox-2: qHTS for Inhibitors of TGF-b: Cytotox Counterscreen for Cherry Picks; shares compounds with TGFb inhibitor; HepG2 CAGA-GFP viability, ATP luminescence, 18 h; cells stimulated with TGF-beta, 500 pg/mL; Potency, µM (series often up to 46.1 µM), usual class: inhibitors; actives 27% (n = 1,600); AID 720535, 2013; also: nearly all actives have a fitted effect of over 70% in size
TGFb CCL64 inh: qHTS for Inhibitors of TGF-b: CCL64 Cells Orthogonal Assay for Cherry Picks. shares compounds with TGFb inhibitor. CCL64 CAGA-GFP reporter, TGF-b stimulated, GFP fluorescence, 18 h. Potency, µM (top dose mostly 46.1 µM), actives largely listed as inhibitors. actives 41% (n = 1,600). AID 720536, 2013; also: nearly all actives have a fitted effect of over 65% in size
TGFb COP inh: qHTS for Inhibitors of TGF-b: Hit Validation in HepG2 Cells using COP promoter; HepG2 COP-GFP TGF-b reporter, GFP fluorescence, 18 h; cells stimulated by added recombinant TGF-beta; shares compounds with TGFb inhibitor; Potency, µM (doses to about 46.1 µM), most hits filed as inhibitors; actives 3% (n = 1,600); also: nearly all actives have a fitted effect of over 70% in size
Numbers stand for hits; . = inactive; ? = inconclusive; / = no result given; [ ] = dose if it differs, or a comment. Rows were chosen to be rich in hits. Some 6.1% of all compounds tested hit in one or more screens of this group. Calls follow the shape of the dose curve; as a rule, active = well fitted curve in the direction sought with a large enough effect; inconclusive = small, poorly fitted or top-dose-only effect, or another doubt; inactive = no such curve, though single readings can be large; an effect the other way counts as inactive or inconclusive.

SMILES | Gal4-VP16 FLuc | RORgamma inh | HepG2 tox-1 | ATXN2 expr inh | TGFb inhibitor | S2 tox | TGFb confirm | HepG2 tox-2 | TGFb CCL64 inh | TGFb COP inh
O=C(Nc1cccnc1)c1ccc([N+](=O)[O-])s1 | / | / | 11µM | ? | 10µM | . | 15µM | 23µM | ? | ?
CS(=O)(=O)N1CCN(c2ccc(NC(=O)c3ccc([N+](=O)[O-])o3)cc2)CC1 | ? | . | 5.62µM | / | 3.98µM | ? | 2.91µM | 14.6µM | ? | .
Cc1cc(C)n(-c2nc(Nc3ccccc3)nc(-n3nc(C)cc3C)n2)n1 | . | . | . | . | . | . | / | / | / | /
O=C(CSc1nnc(Cc2ccccc2)o1)N1CCc2ccccc21 | . | .[10 µM] | . | . | ? | . | / | / | / | /
COc1ccc(-c2nnc3n2N=C(c2c(OC)cccc2OC)CS3)cc1 | . | . | / | / | / | / | / | / | / | /
S=C(NCc1ccco1)Nc1ccc(Oc2ccc(Cl)cc2)cc1 | 11.2µM | 2.82µM | . | . | 15.8µM | . | ? | ? | ? | .
Cc1cc(C)c(S(=O)(=O)Nc2ccc3c4c(cccc24)CC3)c(C)c1 | ? | 11µM | . | . | 8.9µM | ? | 12µM | ? | 9.2µM | .
CC(C(=O)c1ccc(-c2ccccc2)cc1)[n+]1ccccc1 (stereo not given) | . | ? | . | ? | . | . | / | / | / | /
COc1ccc(-c2nc3ccc(Br)cn3c2Cc2cccc(Cl)c2)cc1OC | / | / | . | . | 13µM | ? | 18µM | ? | ? | .
Cc1ccc(S(=O)(=O)N2CCCC(c3nc4c(nnn4Cc4ccc(OC(F)(F)F)cc4)c(=O)[nH]3)C2)cc1 (stereo not given) | / | / | . | . | . | . | / | / | / | /
NC(=O)c1sc(-c2ccsc2)cc1NS(=O)(=O)c1ccc(C(F)(F)F)cc1 | . | . | . | . | ? | . | 23.1µM | ? | ? | .
Cc1ccccc1C(=O)c1c[nH]c(C(=O)NCC2CCCO2)c1 (stereo not given) | . | . | . | . | . | . | / | / | / | /
C/C=C1\COC(C(=O)NCc2ccccc2)(C(F)(F)F)C=C1C=C1CCCCC1 (stereo not given) | ? | ? | . | . | 11µM | . | ? | . | ? | .
O=C(NNc1c2ccccc2nc2ccccc12)c1ccc(Cl)cc1 | . | . | . | . | . | ? | / | / | / | /
COc1ccc(/C=C/c2nccc3c2[nH]c2ccccc23)cc1 | / | / | . | / | . | / | / | / | / | /
O=C(CSc1ncccn1)NCC1Cc2cccc(-c3ncccn3)c2O1 (stereo not given) | / | / | / | / | / | . | / | / | / | /
Oc1cccc(Nc2nc(-c3ccccc3Cl)nc3ccccc23)c1 | . | . | . | . | . | ? | ? | . | ? | .
CCC(=O)N1CCN(c2ccc(NC(=O)c3ccc([N+](=O)[O-])o3)cc2)CC1 | . | . | . | . | ? | . | / | / | / | /
CCOC(=O)Cn1c(=O)oc2cc(S(=O)(=O)NCCc3ccc(C)cc3)ccc21 | ? | ? | . | . | . | . | / | / | / | /
CC(=O)CC(=O)Nc1ncc(C(F)(F)F)cc1Cl | . | . | . | . | . | . | / | / | / | /
CCCCNCC | . | . | / | / | / | / | / | / | / | /
CC(C)(C)C(=O)N1CCN(c2ccc(NC(=O)c3ccc([N+](=O)[O-])o3)cc2)CC1 | 14.1µM | ? | . | . | 7.08µM | ? | 7.31µM | 10.3µM | ? | .
CCOC(=O)N/N=C1/C[C@@H](O)[C@@H](O)[C@@H]2[C@@H]3C(=O)N(Cc4ccc5c(c4)OCO5)C(=O)[C@H]3CC[C@H]12 | .[10 µM] | .[10 µM] | / | / | / | / | / | / | / | /
COc1cc(CNCCO)cc(Cl)c1OCc1ccccc1Cl | . | . | . | . | 11.2µM | . | . | 16.4µM | 29.1µM | .
OC(CNCC(c1ccc(Cl)cc1Cl)c1c[nH]c2ccccc12)c1ccccc1 (stereo not given) | . | ? | . | ? | 7.1µM | ? | ? | 16µM | ? | ?
SMILES | Gal4-VP16 FLuc | RORgamma inh | HepG2 tox-1 | ATXN2 expr inh | TGFb inhibitor | S2 tox | TGFb confirm | HepG2 tox-2 | TGFb CCL64 inh | TGFb COP inh
CC1CCC2(C(=O)O)CCC3(C)C(=CCC4C3(C)CCC3[C@@]4(C)CC(O)C(O)[C@@]3(C)CO)C2C1C (stereo not given in full) | . | . | / | / | / | / | / | / | / | /
CCC1Nc2ncnc(N3CCc4ccccc4C3)c2N(Cc2ccc(Br)cc2)C1=O (stereo not given) | / | / | . | ? | 13µM | ? | 18µM | 18µM | . | .
CCCn1c(SCc2nc(-c3ccc(OC)c(OC)c3)no2)nnc1-c1ccccc1 | / | / | . | . | . | ? | / | / | / | /
c1ccc(Nc2nc(-c3ccccc3)nc3ccccc23)cc1 | . | . | . | . | . | . | ? | ? | ? | .
CCN(C(=O)c1cc2c(C)nc3ccccc3c2o1)c1cc(Cl)ccc1OC | . | . | . | ? | 10µM | . | ? | . | ? | .
Cc1cc(C)cc(Oc2coc3cc(OC(=O)c4cccs4)ccc3c2=O)c1 | . | . | . | . | ? | . | ? | . | . | .
COc1cccc(Cl)c1NC(=O)N1CCN(c2cc(C)nc3ccccc23)CC1 | . | . | . | ? | 13µM | ? | . | ? | ? | .
O=C(Nc1ccc(N2CCN(C(=O)c3ccc(Cl)cc3)CC2)cc1)c1ccc([N+](=O)[O-])o1 | ? | . | 12.6µM | .[11.3 µM] | 7.08µM | ? | 6.51µM | 16.4µM | ? | ?
COc1ccccc1NC(=O)c1cc2cc(Br)ccc2cc1O | 8.91µM | ? | . | / | 5.62µM | . | 7.31µM | 8.2µM | 5.8µM | .
CC(=O)Oc1c(Br)cc(N(C(C)=O)S(=O)(=O)c2ccccc2)c2ccccc12 | ? | .[1.91 µM] | . | ? | 8.9µM | . | 16µM | ? | 13µM | ?
COc1cc(NC(=O)c2cc3ccccc3cc2O)c(OC)cc1Cl | . | ? | . | / | 4.47µM | . | 7.31µM | 6.51µM | 5.8µM | .

Source: PubChem BioAssay
